# Experimental data reported in ChEMBL document CHEMBL3988442, “University of Dundee, Small-Polar-MMV Screening Library” (2021).
# Tests used:
# [1] = target: T1, Aspartate--tRNA(Asp/Asn) ligase (Mycobacterium tuberculosis (strain ATCC 25618 / H37Rv)) (UniProt P9WFW3); assay: Assay for Asp RNA synthetase-1 from Mycobacterium tuberculosis; assay type: functional; set-up: scale not given: direction of the effect not stated beside the values; conditions: 30 µM; note: in the data most compounds retested in dose-response had high values
# T1 sequence (whole entry): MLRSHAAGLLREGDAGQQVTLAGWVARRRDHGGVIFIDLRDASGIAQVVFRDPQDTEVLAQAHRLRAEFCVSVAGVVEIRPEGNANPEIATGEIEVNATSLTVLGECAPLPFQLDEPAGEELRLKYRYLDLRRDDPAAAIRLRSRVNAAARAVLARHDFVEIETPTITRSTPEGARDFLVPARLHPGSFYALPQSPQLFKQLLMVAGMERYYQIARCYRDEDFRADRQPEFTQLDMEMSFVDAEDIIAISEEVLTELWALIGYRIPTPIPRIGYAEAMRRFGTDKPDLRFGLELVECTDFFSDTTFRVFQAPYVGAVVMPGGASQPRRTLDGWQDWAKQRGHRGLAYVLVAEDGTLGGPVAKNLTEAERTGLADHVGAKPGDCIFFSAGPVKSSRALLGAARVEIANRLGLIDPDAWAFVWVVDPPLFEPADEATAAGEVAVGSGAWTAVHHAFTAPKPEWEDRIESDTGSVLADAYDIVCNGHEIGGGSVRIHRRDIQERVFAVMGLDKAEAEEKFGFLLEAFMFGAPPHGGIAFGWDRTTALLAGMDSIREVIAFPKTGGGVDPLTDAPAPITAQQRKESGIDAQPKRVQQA
# [2] = target: Shiga toxin 2 (Escherichia coli O157:H7) (UniProt P09385+P09386); assay: E. coli 0.157:H7 Shiga Toxin SOP - stx2 screening assay; assay type: functional; set-up: scale not given: direction of the effect not stated beside the values; conditions: 30 µM
Compound,Percent Effect [1],Percent Effect [2]
c1cc(CN2CCN(Cc3cscn3)CC2)cs1,1.38%,26.6%
COC(=O)c1cccn1C1CCN(Cc2ccccc2)CC1,0.995%,-6.65%
COC(=O)C1CCN(C(=O)c2ccc(C)c(NS(C)(=O)=O)c2)CC1,-1.09%,-2.45%
COc1c(CNCC(c2cccc(F)c2)N(C)C)c(C(C)C)nn1C (stereo unspecified),-3.2%,-15.5%
COCCNC(=O)c1ccc(C)c(-n2cccc2)c1,-0.779%,-6.48%
O=C(CC1CCCC1)N1CCCC(c2n[nH]c3nccnc23)C1 (stereo unspecified),-1.74%,19.5%
Cc1occc1C(=O)Nc1ccnc(OC2CCOC2)c1 (stereo unspecified),-6.74%,3.41%
Cc1nn(C)c(N2CCOCC2)c1CNC(c1cccs1)C(C)C (stereo unspecified),1.8%,25.3%
CN(C(=O)CCNC(=O)NC1CCCCC1)c1ccccc1,-1.38%,4.9%
COc1ncccc1NC(=O)NCC1CCS(=O)(=O)C1 (stereo unspecified),1.33%,-1.65%
CNS(=O)(=O)c1cccc(CNC(=O)c2c(C)oc(C)c2C)c1,-7.7%,-67.3%
O=C(c1ccncc1F)N1CCc2ncnc(-c3ccncc3)c2CC1,3.59%,-0.901%
CSc1ccccc1CN1CCCn2nc(CNC(=O)N(C)C)cc2C1,2.53%,-34.2%
O=C(c1n[nH]c2c1CCN(Cc1nccs1)C2)N1CCCC1,-0.578%,-3.88%
Cn1cc(-c2csc(N3CCOCC3)n2)cn1,2.54%,-13%
CC(C)CN1C[C@@H]2CN(C(=O)[C@H]3CCCO3)C[C@@H]2C1=O,1.02%,-18.1%
O=C(NCC1(CO)CC1)c1cccc2ccccc12,-3.45%,-0.178%
Cc1cc(CN2CCc3nn(C)c(=O)cc3C2)on1,46.2%,0.17%
